Assay [1] deals with Gonadotropin-releasing hormone receptor (Homo sapiens) (UniProt P30968). Description: Human gonadotropin-releasing hormone receptor (GnRHR) small molecule agonists, calcium flux assay in GnRHR-HEK293 cells (AID 1920063). Note: nearly all actives have a fitted effect of over 35% in size. A digest of the protocol:
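GnRHR-HEK293, 1500 cells/well, 18 h 37 C/5% CO2; Ca dye 1 h 37 C; cpd pinned (DMSO), agonist mode; kinetic FL 480/540, 3 min, 1 s reads; 15 conc, n=3.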

Assay [2] concerns the target KiSS-1 receptor (Homo sapiens) (UniProt Q969F8). Description: Human kisspeptin (KISS1R) small molecule agonists, calcium flux assay in KISS1R-HEK293 cells (AID 1920064; active = well fitted activation curve with a large enough effect in the repeat runs). An outline of the steps: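 Stable human KISS1R HEK293 line; 18 h plating, 37 C/5% CO2; calcium dye 1 h 37 C; compound pin transfer; kinetic fluorescence Ex/Em 480/540, 3 min.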
Background: Calcium flux is commonly read through the fluorescence of an indicator in the cells.

The nature of assay [3]: p53 small molecule agonists, cell-based qHTS assay with rat liver microsomes: qHTS cell viability counter screen (AID 1963580). Note: nearly all actives have a fitted effect of over 45% in size. Note: potency is the fitted concentration of half-maximal effect. An outline of the steps:
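In HCT-116 cells carrying a p53 response element-bla reporter, compounds were metabolically activated in situ by rat liver microsomes with NADPH over 16 h. Cell ATP content then served as the cytotoxicity measure.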
(In general: Quantitative high-throughput screening tests each substance at several concentrations.)

Assay [4] has as its target 5-hydroxytryptamine receptor 2A (Homo sapiens) (UniProt P28223). Briefly: 5-hydroxytryptamine receptor 2A (HTR2A) small molecule agonists, cell-based qHTS assay (AID 1963587). Note: nearly all actives have a fitted effect of over 30% in size. An outline of the steps:
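HTR2A-CHO cells, plated 18 h at 37 C/5% CO2, dye-loaded 1 h at 37 C; compounds in DMSO added by pin tool (agonist mode). Intracellular calcium flux read as kinetic fluorescence on FDSS over 2 min at 1 s intervals.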

For assay [5], the target named is Muscarinic acetylcholine receptor M1 (Homo sapiens) (UniProt P11229). Description: Cholinergic receptor muscarinic 1 (CHRM1) small molecule antagonists, cell-based qHTS assay (AID 1963588). Note: nearly all actives have a fitted effect of over 40% in size. An outline of the steps:
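CHRM1-CHO calcium-flux assay, antagonist mode. Cells were seeded 18 h, dye-loaded 1 h at 37 C and given compound for 5 min at RT, then acetylcholine was added at 50nM. FDSS fluorescence was read 3 min; 15 concentrations, three runs.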

Assay [6] in a line: cAMP Responsive Elements (CRE) small molecule agonists, cell-based qHTS assay (AID 1963590). A digest of the protocol: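 HEK 293T CRE-bla, 2,000 cells/well, 18 h preincubation 37 C/5% CO2; cpds (DMSO) pinned, 3 h; LiveBLAzer B/G FRET substrate, 2 h RT.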
The nature of assay [7]: cAMP Responsive Elements (CRE) small molecule antagonists, cell-based qHTS assay (AID 1963591; active = well fitted inhibition curve with a large enough effect in the signal ratio in the repeat runs, not every such curve was filed as active; the % refers to the signal ratio). A digest of the protocol:
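Beta-lactamase reporter read by FRET substrate (LiveBLAzer B/G) after 2 h at room temperature. CRE-bla HEK293T cells had received compound plus 0.25 uM (final) NKH477 for 3 h at 37 °C.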

Assay [8] deals with Beta-2 adrenergic receptor (Homo sapiens) (UniProt P07550). Description: Adrenergic beta2 receptor (ADRB2) small molecule antagonists, cell-based qHTS assay (AID 1963592). Note: series mostly up to about 92 µM; nearly all actives have a fitted effect of over 50% in size. A digest of the protocol:
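Cells (CHO, stable ADRB2 overexpression) incubated 18-20hr at 37C; compounds added from DMSO; agonist mix (1nM isoproterenol, 100uM IBMX, 25uM Ro-20-1724) added; 0.5hr RT; d2-cAMP and anti-cAMP-cryptate added; 1hr RT; 665/615 nm read.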

A short description of assay [9]: p53 small molecule agonists, cell-based qHTS assay with human liver microsomes (AID 1963577). A digest of the protocol:
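p53RE-bla reporter cells were pre-incubated 5 h at 37 C, then treated with compounds plus human liver microsomes (0.5 mg/mL final) and NADPH (0.5 mg/mL final) for 16 h at 37 C. Beta-lactamase activity was read by LiveBLAzer fluorescence after 2 h at room temperature.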

Assay [10] is described as follows: p53 small molecule agonists, cell-based qHTS assay with rat liver microsomes (AID 1963578). An outline of the steps:
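p53RE-bla cells were exposed to compounds together with rat liver microsomes (0.5 mg/mL final) and NADPH (0.5 mg/mL final) for 16 h at 37 C, then read by LiveBLAzer beta-lactamase fluorescence after 2 h at room temperature.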

A short description of assay [11]: p53 small molecule agonists, cell-based qHTS assay with human liver microsomes: qHTS cell viability counter screen (AID 1963579). Note: nearly all actives have a fitted effect of over 45% in size. A digest of the protocol: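 p53RE-bla cells (4,000/well) were pre-incubated 5 h at 37 C, then given compounds in DMSO plus human liver microsomes (0.5 mg/mL final) and NADPH (0.5 mg/mL final) for 16 h at 37 C. Viability was read by CellTiter-Glo luminescence.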

A short description of assay [12]: p53 small molecule agonists, cell-based qHTS assay: qHTS cell viability counter screen (AID 1963581). Note: nearly all actives have a fitted effect of over 45% in size. An outline of the steps:
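HCT-116 p53RE-bla cells, 4,000/well, plated 5 h before compound pin transfer; 16 h at 37 C; bla substrate 2 h RT; then CellTiter-Glo, 30 min RT, luminescence.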

The target of assay [13] is Beta-2 adrenergic receptor (Homo sapiens) (UniProt P07550). Description: Adrenergic beta2 receptor (ADRB2) small molecule agonists, cell-based qHTS assay (AID 1963593).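 For activation: CHO cells stably overexpressing human ADRB2.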 Note: potency is the fitted concentration of half-maximal effect. An outline of the steps: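 CHO cells stably over-expressing ADRB2 were plated overnight at 37C, then dosed with compounds plus a stimulation mix containing 100uM IBMX and 25uM Ro-20-1724 for 0.5hr at room temperature. cAMP was measured by HTRF competition, 1hr.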

The target in assay [14] is D(2) dopamine receptor (Homo sapiens) (UniProt P14416). Description: Dopamine D2 receptor (DRD2) small molecule agonists, cell-based qHTS assay (AID 1963594). Note: nearly all actives have a fitted effect of over 35% in size. A digest of the protocol: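 HEK293 cells stably expressing DRD2 were cultured 24 h at 37 C, then given Ro20-1724 (0.1 mM final) and compounds for 10 min at room temperature. NKH477 (200nM) was then added for 30 min. cAMP was read by HTRF.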

Assay [15] has the same target. Description: Dopamine D2 receptor (DRD2) small molecule antagonists, cell-based qHTS assay (AID 1963595; active = well fitted inhibition curve with a large enough effect in the signal ratio in the repeat runs, with a control signal flat; the % refers to the signal ratio). An outline of the steps:
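Antagonist mode in DRD2-HEK293 cells: after compound addition with 0.1 mM Ro20-1724, cells received quinpirole (12 nM) and NKH477 (200 nM) for 30 min at room temperature; HTRF cAMP read after 1 h detection.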

Assay [16] concerns the target 5-hydroxytryptamine receptor 2A (Homo sapiens) (UniProt P28223). Description: 5-hydroxytryptamine receptor 2A (HTR2A) small molecule antagonists, cell-based qHTS assay (AID 1963586). Note: nearly all actives have a fitted effect of over 45% in size. A digest of the protocol: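 Antagonist-mode intracellular calcium assay: DOI (4 nM) added after 5 min compound pre-incubation at room temperature to dye-loaded HTR2A-CHO cells. Fluorescence followed for 3 min, sampled every second.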

In assay [17] the target is Muscarinic acetylcholine receptor M1 (Homo sapiens) (UniProt P11229). Briefly: Cholinergic receptor muscarinic 1 (CHRM1) small molecule agonists, cell-based qHTS assay (AID 1963589). Note: nearly all actives have a fitted effect of over 35% in size. A digest of the protocol: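 Human M1 in stable CHO line; 18 h plating, 1 h dye load 37 C; cpd added (agonist mode); Ca2+ fluorescence kinetic read, 1 s intervals; 15 conc, 3 runs.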
Assay [18] is described as follows: G protein-coupled receptor (GPCR) small molecule agonists, calcium flux assay: HEK293 wild type cell line counter screen (AID 1920065). An outline of the steps: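 Kinetic fluorescence at Ex/Em 480/540, recorded every second over 3 min, served as the read-out after compound addition. Each compound was tested at 15 concentrations in triplicate on cells pre-loaded with calcium dye for 1 h.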

Results filed as inconclusive are left out. Active and inactive are the calls of the source. Unless noted, calls come from the whole dose curve. Square brackets hold non-standard residues; d marks the D form. Peptide text beside a SMILES is read from it. * marks the point of attachment. Sta = CC(C)C[C@H](N)[C@@H](O)CC(=O)O; Isovaleryl = CC(C)CC(=O)*

Chain of KiSS-1 receptor (Homo sapiens) (Q969F8 whole entry, looked up): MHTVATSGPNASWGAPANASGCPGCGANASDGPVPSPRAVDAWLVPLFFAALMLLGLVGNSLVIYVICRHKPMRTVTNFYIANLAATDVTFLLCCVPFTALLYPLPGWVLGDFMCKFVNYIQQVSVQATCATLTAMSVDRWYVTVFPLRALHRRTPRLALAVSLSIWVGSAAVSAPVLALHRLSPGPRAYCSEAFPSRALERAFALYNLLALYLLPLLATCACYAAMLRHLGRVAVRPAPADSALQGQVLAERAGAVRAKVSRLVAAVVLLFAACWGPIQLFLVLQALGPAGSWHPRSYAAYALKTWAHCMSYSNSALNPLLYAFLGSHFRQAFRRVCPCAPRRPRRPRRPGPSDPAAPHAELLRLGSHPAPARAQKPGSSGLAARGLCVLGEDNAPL
Chain of Gonadotropin-releasing hormone receptor (Homo sapiens) (P30968 whole entry, looked up): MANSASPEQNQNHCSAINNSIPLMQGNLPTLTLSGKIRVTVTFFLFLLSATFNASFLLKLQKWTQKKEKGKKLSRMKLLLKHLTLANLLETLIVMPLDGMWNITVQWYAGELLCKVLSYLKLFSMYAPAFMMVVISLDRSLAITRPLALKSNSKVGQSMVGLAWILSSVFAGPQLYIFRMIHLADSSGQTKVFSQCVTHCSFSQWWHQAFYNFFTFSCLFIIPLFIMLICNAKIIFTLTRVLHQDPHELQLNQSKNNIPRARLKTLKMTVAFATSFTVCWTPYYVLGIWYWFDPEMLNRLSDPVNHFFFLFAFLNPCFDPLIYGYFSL
Chain of 5-hydroxytryptamine receptor 2A (Homo sapiens) (P28223 whole entry, looked up): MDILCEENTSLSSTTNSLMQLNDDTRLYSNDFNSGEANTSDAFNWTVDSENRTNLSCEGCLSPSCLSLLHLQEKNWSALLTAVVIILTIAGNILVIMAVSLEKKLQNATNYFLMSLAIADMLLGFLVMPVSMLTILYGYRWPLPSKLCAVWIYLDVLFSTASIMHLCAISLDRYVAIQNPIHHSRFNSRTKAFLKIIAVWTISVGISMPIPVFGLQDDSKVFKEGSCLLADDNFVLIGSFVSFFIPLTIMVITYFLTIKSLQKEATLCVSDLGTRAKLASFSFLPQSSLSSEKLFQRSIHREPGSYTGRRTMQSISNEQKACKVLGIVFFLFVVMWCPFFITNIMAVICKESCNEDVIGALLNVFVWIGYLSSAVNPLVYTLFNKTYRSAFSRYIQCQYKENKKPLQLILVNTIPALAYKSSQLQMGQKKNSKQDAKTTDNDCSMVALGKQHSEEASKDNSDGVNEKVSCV
Chain of D(2) dopamine receptor (Homo sapiens) (P14416 whole entry, looked up): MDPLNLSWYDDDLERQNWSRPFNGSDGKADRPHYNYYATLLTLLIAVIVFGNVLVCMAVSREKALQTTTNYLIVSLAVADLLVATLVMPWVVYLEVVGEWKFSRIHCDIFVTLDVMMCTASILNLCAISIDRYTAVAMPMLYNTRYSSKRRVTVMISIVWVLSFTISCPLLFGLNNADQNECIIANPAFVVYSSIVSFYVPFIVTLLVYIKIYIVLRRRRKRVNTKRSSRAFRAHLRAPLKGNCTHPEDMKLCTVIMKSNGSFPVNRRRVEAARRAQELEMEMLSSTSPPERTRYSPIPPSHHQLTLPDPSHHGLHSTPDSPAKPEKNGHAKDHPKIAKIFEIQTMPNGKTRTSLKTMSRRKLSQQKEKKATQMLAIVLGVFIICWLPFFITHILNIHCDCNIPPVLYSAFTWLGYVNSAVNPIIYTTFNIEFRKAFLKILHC
Chain of Beta-2 adrenergic receptor (Homo sapiens) (P07550 whole entry, looked up): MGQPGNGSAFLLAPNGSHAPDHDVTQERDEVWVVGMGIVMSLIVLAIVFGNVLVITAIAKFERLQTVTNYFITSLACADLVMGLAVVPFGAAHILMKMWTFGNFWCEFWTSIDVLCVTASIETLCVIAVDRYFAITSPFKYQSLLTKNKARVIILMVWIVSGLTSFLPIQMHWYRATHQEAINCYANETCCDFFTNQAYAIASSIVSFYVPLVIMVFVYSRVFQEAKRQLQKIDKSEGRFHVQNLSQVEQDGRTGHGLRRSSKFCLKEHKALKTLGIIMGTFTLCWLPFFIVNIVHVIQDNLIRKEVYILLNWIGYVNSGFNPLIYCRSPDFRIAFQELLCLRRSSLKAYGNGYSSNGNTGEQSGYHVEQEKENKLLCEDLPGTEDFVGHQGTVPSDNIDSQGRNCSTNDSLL
Chain of Muscarinic acetylcholine receptor M1 (Homo sapiens) (P11229 whole entry, looked up): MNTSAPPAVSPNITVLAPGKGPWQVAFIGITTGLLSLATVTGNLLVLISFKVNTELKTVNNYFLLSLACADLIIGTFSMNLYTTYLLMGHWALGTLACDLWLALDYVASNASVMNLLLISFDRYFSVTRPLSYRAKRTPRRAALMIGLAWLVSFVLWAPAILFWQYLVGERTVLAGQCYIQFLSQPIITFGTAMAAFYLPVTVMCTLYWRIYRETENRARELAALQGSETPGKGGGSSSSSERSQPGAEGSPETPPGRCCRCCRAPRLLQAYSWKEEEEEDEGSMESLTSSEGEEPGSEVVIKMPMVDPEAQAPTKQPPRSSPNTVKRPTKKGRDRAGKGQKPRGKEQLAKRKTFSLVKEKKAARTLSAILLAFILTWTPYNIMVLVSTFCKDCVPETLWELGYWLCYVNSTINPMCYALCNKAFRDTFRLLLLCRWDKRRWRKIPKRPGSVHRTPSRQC

For the compound `COCCOCCO`, the Potency entry in assay [1], in assay [2], in assay [4], in [5], in assay [6] and in assay [7] was “inactive” each time. Also, in [8], the Potency entry is “inactive”. The Potency in assay [3] is 1.62 µM (active).

Consider `CCCCCCCCCCCCCCC(Br)C(=O)O` (stereo not given), for which the Potency result in assay [1], in assay [2], in assay [9], in assay [10], in [11] and in [3] was “inactive” throughout. Further, the Potency entry in assay [12], in assay [4], in assay [5], in assay [6], in [8] and in assay [13] was “inactive” each time. The Potency entry in assay [14] and in [15] was “inactive” each time.

Take `CC(C)(C)c1ccc(O)cc1`: the Potency result in [16], in assay [4], in [5], in assay [17], in assay [8] and in [13] was “inactive” in each case. Also, the Potency entry in [15] was “inactive”.

In the case of `CC(C)CC(=O)N[C@H](C(=O)N[C@H](C(=O)N[C@@H](CC(C)C)[C@@H](O)CC(=O)N[C@@H](C)C(=O)N[C@@H](CC(C)C)[C@@H](O)CC(=O)O)C(C)C)C(C)C` (Isovaleryl-VV[Sta]A[Sta]-OH), the Potency result in assay [4], in assay [5] and in [17] was “inactive” in each case.

Regarding `O=S(=O)(O)c1cc(O)ccc1O`, the Potency entry in assay [11], in assay [3] and in assay [12] was “inactive” throughout.

For `CN1C(=O)C(O)N=C(c2ccccc2)c2cc(Cl)ccc21` (stereo not given), the Potency result in assay [1], in [2], in assay [18], in assay [12], in assay [4] and in assay [5] was “inactive” throughout. For the same compound, the Potency entry in assay [17], in [6], in [7], in assay [8], in [14] and in assay [15] was “inactive” throughout. In addition, in assay [13], the Potency is 31.7 µM (active).

As for `CNC(=O)/C=C(\C)OP(=O)(OC)OC`, the Potency result in [1], in [2], in assay [18], in assay [3], in [12] and in assay [16] was “inactive” in each case. Besides, the Potency result in assay [4], in assay [5], in assay [17], in [6], in assay [7] and in assay [8] was “inactive” throughout. Further, the Potency entry in assay [14] and in [15] was “inactive” in each case.

Turning to `CC(=O)[O-].CC(=O)[O-].O.O.O.[Pb+2]`, the Potency entry in [2], in [18], in assay [11], in assay [3], in assay [12] and in [16] was “inactive” each time. Also, the Potency entry in assay [4], in assay [5], in [17], in assay [6], in [7] and in [8] was “inactive” throughout. Moreover, the Potency result in [14] and in assay [15] was “inactive” in each case.

Take `N#CN`: the Potency result in assay [1], in assay [2], in [18], in [11], in [3] and in assay [12] was “inactive” in each case. Also, the Potency result in assay [16], in [4], in assay [5], in assay [17], in assay [6] and in assay [7] was “inactive” each time. Moreover, the Potency entry in assay [8], in assay [13], in [14] and in assay [15] was “inactive” each time.

As for `CC(C)CCCCCCCOP(=O)(Oc1ccccc1)Oc1ccccc1`, the Potency entry in assay [1], in assay [2], in [18], in assay [11], in assay [3] and in assay [12] was “inactive” in each case. Further, the Potency result in assay [16], in [4], in assay [17], in assay [7], in [8] and in assay [14] was “inactive” throughout. The Potency result in assay [15] was “inactive”.

Source of the values: PubChem BioAssay (Tox21).
